Eleven molecules from ChEMBL document CHEMBL3988442, “University of Dundee, Small-Polar-MMV Screening Library” (2021) can be followed below.

For some of these results: Measured potencies and affinities stand elsewhere.

Design in all cases: scale not given: direction of the effect not stated beside the values
Experiment [1] concerns the target Protein translocase subunit SecA (Escherichia coli (strain K12)) (UniProt P10408). Description: Assay to Identify E. coli SecA ATPase Inhibitors. Type of experiment: functional. The note with it: 30 µM.
Experiment [2] deals with T1, Ubiquitin-activating enzyme e1, putative (Leishmania donovani (strain BPK282A1)) (UniProt E9BSI1).
T1 sequence (whole entry): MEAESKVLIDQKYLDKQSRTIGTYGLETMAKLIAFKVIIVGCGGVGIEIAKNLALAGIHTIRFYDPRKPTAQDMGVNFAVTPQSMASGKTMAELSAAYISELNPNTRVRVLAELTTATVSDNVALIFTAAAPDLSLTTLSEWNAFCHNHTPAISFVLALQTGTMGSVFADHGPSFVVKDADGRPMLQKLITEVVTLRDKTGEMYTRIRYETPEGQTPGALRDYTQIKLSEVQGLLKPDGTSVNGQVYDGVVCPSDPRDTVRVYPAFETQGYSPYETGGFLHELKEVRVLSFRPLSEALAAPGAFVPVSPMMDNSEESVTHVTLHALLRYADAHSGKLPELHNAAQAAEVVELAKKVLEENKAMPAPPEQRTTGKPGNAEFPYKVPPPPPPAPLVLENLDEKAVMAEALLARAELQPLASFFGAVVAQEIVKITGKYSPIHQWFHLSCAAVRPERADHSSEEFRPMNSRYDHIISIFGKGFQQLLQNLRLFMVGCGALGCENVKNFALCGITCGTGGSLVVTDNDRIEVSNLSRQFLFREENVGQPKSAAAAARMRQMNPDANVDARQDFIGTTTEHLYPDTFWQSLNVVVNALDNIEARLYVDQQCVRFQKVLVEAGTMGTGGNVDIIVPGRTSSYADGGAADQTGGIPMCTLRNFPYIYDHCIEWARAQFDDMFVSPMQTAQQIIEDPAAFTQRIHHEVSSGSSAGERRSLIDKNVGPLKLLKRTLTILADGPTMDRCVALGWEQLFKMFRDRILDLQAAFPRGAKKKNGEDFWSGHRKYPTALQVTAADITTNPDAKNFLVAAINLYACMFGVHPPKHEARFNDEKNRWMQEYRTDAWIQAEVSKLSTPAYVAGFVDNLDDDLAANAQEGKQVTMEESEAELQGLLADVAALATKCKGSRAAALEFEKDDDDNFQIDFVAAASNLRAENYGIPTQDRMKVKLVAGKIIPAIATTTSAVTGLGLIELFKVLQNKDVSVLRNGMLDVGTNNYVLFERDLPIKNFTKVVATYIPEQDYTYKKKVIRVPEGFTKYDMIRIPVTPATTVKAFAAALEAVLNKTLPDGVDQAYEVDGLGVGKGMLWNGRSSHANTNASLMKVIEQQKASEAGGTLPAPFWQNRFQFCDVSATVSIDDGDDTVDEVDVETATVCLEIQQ
Nature of the experiment: Leishmania donovani Ubiquitin Activating Enzyme (LdE1). The settings on record: 30 µM. Type of experiment: functional.

Experiment [3] addresses AMP-activated protein kinase, AMPK (Homo sapiens) (UniProt P54646+O43741+P54619+Q9UGJ0+Q9Y478+Q13131+Q9UGI9). Description: AMP-dependent Kinase enzyme assay. An in vitro enzyme assay that detects ADP turnover that is directly proportional to AMPK activity. This uses naive AMPK that is activated during the assay with MK-8722. The note with it: 30 µM. Type of experiment: functional.

Experiment [4] deals with Sialic acid-binding Ig-like lectin 9 (Homo sapiens) (UniProt Q9Y336). Nature of the experiment: Hs-Siglec9 ALPHAscreen SOP 20170721. The settings on record: 10 µM.
Sialic acid-binding Ig-like lectin 9 (Homo sapiens), sequence (Q9Y336 whole entry): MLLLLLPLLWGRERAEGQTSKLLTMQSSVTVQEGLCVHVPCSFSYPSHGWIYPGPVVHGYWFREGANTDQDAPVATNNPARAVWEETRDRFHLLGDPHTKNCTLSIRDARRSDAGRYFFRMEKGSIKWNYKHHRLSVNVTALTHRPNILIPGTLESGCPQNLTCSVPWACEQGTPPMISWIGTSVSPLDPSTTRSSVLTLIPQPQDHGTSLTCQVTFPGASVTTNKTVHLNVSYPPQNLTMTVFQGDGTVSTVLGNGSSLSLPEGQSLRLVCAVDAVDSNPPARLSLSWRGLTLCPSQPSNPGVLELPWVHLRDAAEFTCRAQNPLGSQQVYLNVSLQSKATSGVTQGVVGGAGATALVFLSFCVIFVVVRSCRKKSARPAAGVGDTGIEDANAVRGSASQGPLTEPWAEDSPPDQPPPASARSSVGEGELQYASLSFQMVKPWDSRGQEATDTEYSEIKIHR
The next experiment concerns Trypanosoma cruzi. Nature of the experiment: Trypanosoma cruzi phosphomannomutase and mannose-1-phosphate guanylyltransferase assay. The settings on record: 10 µM. Type of experiment: functional.
The target in experiment [5] is T2, Arginase-2, mitochondrial (Homo sapiens) (UniProt P78540).
T2 sequence (whole entry): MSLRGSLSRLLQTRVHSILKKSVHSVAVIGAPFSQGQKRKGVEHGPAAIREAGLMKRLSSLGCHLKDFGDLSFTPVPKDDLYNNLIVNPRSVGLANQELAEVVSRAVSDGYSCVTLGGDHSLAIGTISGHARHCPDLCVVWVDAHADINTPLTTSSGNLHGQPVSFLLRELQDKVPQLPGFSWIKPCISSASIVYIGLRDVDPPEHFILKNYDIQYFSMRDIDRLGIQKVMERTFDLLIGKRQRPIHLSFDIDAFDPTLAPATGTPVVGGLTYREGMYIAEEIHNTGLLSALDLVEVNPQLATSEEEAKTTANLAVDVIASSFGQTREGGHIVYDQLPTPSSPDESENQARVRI
Description: in vitro enzyme assay to detect the production of urea directly proportional to the activity of Arginase II. Also: in the data most compounds retested in dose-response had high values. Type of experiment: functional. The settings on record: 33.3 µM.

For experiment [6], the target named is T3, Proteasome subunit beta (Trypanosoma cruzi) (UniProt O96673).
T3 sequence (whole entry): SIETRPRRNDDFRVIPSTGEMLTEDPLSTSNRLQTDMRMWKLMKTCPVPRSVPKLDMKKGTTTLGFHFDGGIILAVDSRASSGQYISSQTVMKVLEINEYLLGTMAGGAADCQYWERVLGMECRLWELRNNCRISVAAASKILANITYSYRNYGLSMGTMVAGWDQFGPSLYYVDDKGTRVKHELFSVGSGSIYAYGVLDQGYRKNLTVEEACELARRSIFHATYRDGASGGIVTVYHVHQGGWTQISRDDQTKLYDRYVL
Nature of the experiment: Trypanosoma cruzi proteasome chymotrypsin-like activity (TcProtChymo) assay. Also: in the data most compounds retested in dose-response had high values. The note with it: 9.37 µM. Type of experiment: functional.

For a further experiment, the species on record is Homo sapiens. Description: To identify inhibition of the IFN signalling (Jak-Stat) pathway via expression of an eGFP reporter gene under the control of an IFN-stimulated response element (ISRE) containing MxA promoter. Type of experiment: functional. The note with it: 30 µM. A general note: Reporter assays use an easily measured gene product as a stand-in for the process of interest.

Experiment [7] deals with T4, Tyrosyl-tRNA synthetase, putative (Trypanosoma cruzi (strain CL Brener)) (UniProt Q4DSP6).
T4 sequence (whole entry): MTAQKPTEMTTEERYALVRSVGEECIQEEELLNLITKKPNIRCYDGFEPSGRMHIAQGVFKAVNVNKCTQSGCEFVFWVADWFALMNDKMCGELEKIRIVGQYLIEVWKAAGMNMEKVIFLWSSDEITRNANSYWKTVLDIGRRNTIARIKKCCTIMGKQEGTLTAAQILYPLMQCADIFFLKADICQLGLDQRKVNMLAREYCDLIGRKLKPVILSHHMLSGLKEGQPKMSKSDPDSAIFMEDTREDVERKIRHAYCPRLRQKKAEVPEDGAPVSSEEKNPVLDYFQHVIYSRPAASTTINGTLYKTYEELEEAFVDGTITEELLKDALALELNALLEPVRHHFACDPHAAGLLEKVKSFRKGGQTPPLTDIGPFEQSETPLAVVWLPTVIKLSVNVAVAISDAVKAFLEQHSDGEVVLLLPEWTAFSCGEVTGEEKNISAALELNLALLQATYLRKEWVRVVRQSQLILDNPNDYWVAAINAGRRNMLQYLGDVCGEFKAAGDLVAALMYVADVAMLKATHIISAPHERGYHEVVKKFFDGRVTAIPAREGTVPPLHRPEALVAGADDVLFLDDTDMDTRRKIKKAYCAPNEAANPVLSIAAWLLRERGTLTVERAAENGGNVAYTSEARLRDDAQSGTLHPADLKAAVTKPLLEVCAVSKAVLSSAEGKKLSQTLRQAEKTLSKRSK
Description: Trypanosoma cruzi tyrosyl tRNA synthetase (TcYRS) _High Tyrosine SOP. Also: in the data most compounds retested in dose-response had high values. Type of experiment: functional. The note with it: 30 µM.

The target in experiment [8] is T4, Tyrosyl-tRNA synthetase, putative (Trypanosoma cruzi (strain CL Brener)). Description: Trypanosoma cruzi tyrosyl tRNA synthetase (TcYRS) SOP. Type of experiment: functional. The settings on record: 30 µM.
Experiment [9] concerns the target Chromo domain-containing protein 1 (Saccharomyces cerevisiae (strain ATCC 204508 / S288c) (Baker's yeast)) (UniProt P32657). Nature of the experiment: ScCHD-1 Enzyme Inhibition Assay. Also: in the data most compounds retested in dose-response had high values. Type of experiment: functional. The settings on record: 30 µM.

Protein translocase subunit SecA (Escherichia coli (strain K12)), sequence (P10408 whole entry): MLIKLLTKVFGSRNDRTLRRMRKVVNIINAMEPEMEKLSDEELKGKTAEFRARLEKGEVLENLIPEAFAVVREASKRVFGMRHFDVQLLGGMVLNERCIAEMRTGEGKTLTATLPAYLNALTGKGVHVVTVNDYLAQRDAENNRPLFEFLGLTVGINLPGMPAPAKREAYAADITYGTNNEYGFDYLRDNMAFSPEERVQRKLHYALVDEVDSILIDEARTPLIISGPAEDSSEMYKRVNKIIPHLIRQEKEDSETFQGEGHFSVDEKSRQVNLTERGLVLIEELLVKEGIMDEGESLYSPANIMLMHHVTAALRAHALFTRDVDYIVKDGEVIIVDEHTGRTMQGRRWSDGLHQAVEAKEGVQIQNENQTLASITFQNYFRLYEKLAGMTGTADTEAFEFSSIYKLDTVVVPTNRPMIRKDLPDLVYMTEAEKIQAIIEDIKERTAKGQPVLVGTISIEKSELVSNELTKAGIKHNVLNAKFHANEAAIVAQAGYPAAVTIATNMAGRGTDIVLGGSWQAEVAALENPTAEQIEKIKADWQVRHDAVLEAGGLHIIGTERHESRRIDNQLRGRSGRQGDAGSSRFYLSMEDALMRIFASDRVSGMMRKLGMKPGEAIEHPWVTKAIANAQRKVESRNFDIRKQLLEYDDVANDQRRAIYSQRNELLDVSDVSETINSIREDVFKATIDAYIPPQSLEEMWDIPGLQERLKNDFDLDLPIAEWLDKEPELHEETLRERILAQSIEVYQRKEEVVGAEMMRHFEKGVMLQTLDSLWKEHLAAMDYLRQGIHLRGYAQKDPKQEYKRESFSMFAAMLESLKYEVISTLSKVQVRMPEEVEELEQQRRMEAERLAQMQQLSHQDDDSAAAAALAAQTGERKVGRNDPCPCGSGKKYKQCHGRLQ
Chromo domain-containing protein 1 (Saccharomyces cerevisiae (strain ATCC 204508 / S288c) (Baker's yeast)), sequence (P32657 whole entry, the tested form may be a part): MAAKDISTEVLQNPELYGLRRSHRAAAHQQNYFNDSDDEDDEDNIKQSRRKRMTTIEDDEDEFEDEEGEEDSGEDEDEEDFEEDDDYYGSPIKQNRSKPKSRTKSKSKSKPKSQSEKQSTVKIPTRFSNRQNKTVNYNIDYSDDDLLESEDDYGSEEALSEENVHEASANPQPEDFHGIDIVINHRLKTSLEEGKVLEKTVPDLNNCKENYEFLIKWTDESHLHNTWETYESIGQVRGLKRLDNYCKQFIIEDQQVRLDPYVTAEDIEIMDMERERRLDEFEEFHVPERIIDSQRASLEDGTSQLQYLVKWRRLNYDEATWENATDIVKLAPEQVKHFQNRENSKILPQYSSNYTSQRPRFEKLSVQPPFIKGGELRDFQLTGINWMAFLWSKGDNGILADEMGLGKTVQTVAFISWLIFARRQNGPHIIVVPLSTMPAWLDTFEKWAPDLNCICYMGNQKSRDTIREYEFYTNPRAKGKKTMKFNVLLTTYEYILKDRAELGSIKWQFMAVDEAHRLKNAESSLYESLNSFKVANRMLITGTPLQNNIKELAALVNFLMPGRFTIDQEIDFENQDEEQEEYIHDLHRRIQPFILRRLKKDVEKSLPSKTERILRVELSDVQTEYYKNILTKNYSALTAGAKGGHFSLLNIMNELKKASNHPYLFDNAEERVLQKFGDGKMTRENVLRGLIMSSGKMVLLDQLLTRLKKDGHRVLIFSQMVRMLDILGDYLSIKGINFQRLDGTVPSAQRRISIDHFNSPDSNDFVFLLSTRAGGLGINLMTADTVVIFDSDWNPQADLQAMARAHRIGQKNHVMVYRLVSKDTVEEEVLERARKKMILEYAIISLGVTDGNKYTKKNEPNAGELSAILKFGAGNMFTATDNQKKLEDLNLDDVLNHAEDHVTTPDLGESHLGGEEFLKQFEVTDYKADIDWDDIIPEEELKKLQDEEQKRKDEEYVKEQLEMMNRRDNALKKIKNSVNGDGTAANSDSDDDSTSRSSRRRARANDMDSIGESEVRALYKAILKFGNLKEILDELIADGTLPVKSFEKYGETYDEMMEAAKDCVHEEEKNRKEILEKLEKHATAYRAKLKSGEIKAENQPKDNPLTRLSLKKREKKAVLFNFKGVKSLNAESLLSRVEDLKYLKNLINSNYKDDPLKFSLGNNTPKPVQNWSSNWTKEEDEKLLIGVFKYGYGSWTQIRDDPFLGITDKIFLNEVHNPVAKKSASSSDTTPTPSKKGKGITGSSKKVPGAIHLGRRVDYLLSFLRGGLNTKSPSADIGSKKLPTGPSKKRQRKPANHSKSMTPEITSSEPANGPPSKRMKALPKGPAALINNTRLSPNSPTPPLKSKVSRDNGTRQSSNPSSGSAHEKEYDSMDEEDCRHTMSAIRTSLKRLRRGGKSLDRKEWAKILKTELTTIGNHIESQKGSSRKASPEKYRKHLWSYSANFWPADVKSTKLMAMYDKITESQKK

Regarding `CC(NC(=O)Nc1cc(F)ccc1N1CCCCC1)c1nncn1C` (stereo unspecified), the Percent Effect was -4.95% in [1]; 5.41% in experiment [2]; -5.33% in experiment [3]; -3.53% in [4]; -3.49% in the experiment with Trypanosoma cruzi; 2.81% in experiment [5]. In addition, the Percent Effect in experiment [6] was -3.78%; in the experiment filed under Homo sapiens it was 1.69%; in experiment [7] it was 1.48%; in experiment [8], 1.24%; in experiment [9] it was -2.66%.
For `CC(=O)N1CCC2(CC1)CC(Oc1ccccc1)CO2` (stereo unspecified), the Percent Effect in [1] was 1.79%; in experiment [2], 2.74%; in [3] it was 2.24%; in experiment [4], 9.38%; in the experiment on Trypanosoma cruzi, -4.17%; in experiment [5] it was -1.2%. Further, the Percent Effect in [6] is 19.6%; in the experiment filed under Homo sapiens, 1.3%; in experiment [7] it was 6.25%; in [8] it was 8.64%; in experiment [9] it was 3.27%.
With `Cc1ccc(OCCC(=O)NC2CCc3nccn3C2)cc1` (stereo unspecified), the Percent Effect in experiment [1] was -6%; in experiment [2], 0%; in experiment [3] it was 7.39%; in [4], 1.52%; in the experiment on Trypanosoma cruzi, -1.07%; in experiment [5], -13%. Further, the Percent Effect in [6] was 17.6%; in the experiment filed under Homo sapiens, -12.9%; in [7], 5.32%; in experiment [8] it was 13%; in experiment [9] it was -2.38%.
With `CN(C)C(=O)CSc1nnc(CCNC(=O)OC(C)(C)C)o1`, the Percent Effect in experiment [1] was -1.89%; in experiment [2] it was 9.33%; in experiment [3], 6.95%; in experiment [4], -7.38%; in the experiment on Trypanosoma cruzi, -8.64%; in [5], -13.6%. In addition, the Percent Effect in experiment [6] is 13.9%; in the experiment filed under Homo sapiens, 10.4%; in experiment [7], -3.17%; in [8] it was 2.56%; in experiment [9] it was -10.9%.
In the case of `Cc1nccn1CC1CCCN1S(=O)(=O)Cc1ccon1` (stereo unspecified), the Percent Effect in experiment [1] was -1.65%; in experiment [2], 20.2%; in [3], -1.52%; in experiment [4] it was -6.85%; in the experiment with Trypanosoma cruzi, 3.68%; in experiment [5] it was -6.84%. The Percent Effect was 14% in experiment [6]; 7.78% in the experiment filed under Homo sapiens; 5.42% in experiment [7]; 3.8% in [8]; -7.21% in [9].
For the molecule `Cc1cnn(CC2CCCN2C(=O)c2cc3ccccc3[nH]c2=O)c1` (stereo unspecified), the Percent Effect in [1] was -8.51%; in experiment [2] it was 7.79%; in experiment [3], -12.6%; in experiment [4], -10%; in the experiment on Trypanosoma cruzi it was -5.97%; in [5], -1.9%. The Percent Effect is 8.49% in experiment [6]; 15% in the experiment listed under Homo sapiens; 1.91% in experiment [7]; 7.06% in experiment [8]; -15.3% in [9].
Turning to `N#Cc1ccc(C(=O)N2CC[C@H]3[C@@H]2CCC(=O)N3c2ccccc2)cc1`, the Percent Effect in experiment [1] was 1.09%; in experiment [2] it was 0%; in [3] it was 6.69%; in [4], -7.59%; in the experiment with Trypanosoma cruzi, -7.68%; in experiment [5], 4.89%. The Percent Effect is 6.08% in [6]; 0.115% in the experiment filed under Homo sapiens; 4.25% in experiment [7]; 11.5% in [8]; -4.7% in experiment [9].
As for `Cc1noc(C)c1CNC(=O)N1CCC(C(O)c2ccccc2)CC1` (stereo unspecified), the Percent Effect in experiment [1] was -4.23%; in experiment [2], 11%; in experiment [3] it was -3.81%; in experiment [4], 6.33%; with Trypanosoma cruzi, 7.54%; in [5], -4.79%. For the same molecule, the Percent Effect in [6] is -1.8%; in the experiment listed under Homo sapiens, 11.9%; in experiment [7], 2.08%; in experiment [8], 13.6%; in experiment [9] it was -3.08%.
For the molecule `COCc1cccc(CNCc2c(C)nn(C)c2N(C)C)c1`, the Percent Effect was -6.8% in [1]; 18.9% in experiment [2]; -21.5% in experiment [3]; 9.53% in experiment [4]; 7.64% in the experiment with Trypanosoma cruzi; -4.01% in [5]. Moreover, the Percent Effect is 12.4% in experiment [6]; 4.56% in the experiment filed under Homo sapiens; 7.39% in [7]; 23.5% in [8]; -13.6% in experiment [9].
On to `O=C(Cc1cccc(F)c1)NCCNCc1ccc2c(c1)CCO2`, for which the Percent Effect in experiment [1] was -4.03%; in [2], 13%; in experiment [3] it was -6%; in experiment [4], 17.2%; with Trypanosoma cruzi, 3.93%; in experiment [5] it was -1.42%. For the same molecule, the Percent Effect in experiment [6] was -1.52%; in the experiment filed under Homo sapiens, -5.5%; in [7], 8.74%; in experiment [8], 19.5%; in experiment [9], -5.42%.
Consider `Cn1ncc2c1C(COCC1CC1)CN(Cc1ccoc1)C2` (stereo unspecified), for which the Percent Effect in experiment [1] was -1.65%; in [2], 18.9%; in experiment [3] it was 1.61%; in experiment [4], -6.93%; with Trypanosoma cruzi it was 2.83%; in experiment [5] it was 9.87%. Besides, the Percent Effect was found to be 23.8% in experiment [6]; 27.7% in the experiment listed under Homo sapiens; 5.41% in [7]; 20.5% in experiment [8]; 2.77% in experiment [9].
